Results: PubChem BioAssay AID488890 (Southern Research Specialized Biocontainment Screening …, 2010)
Screen size: about 320,000 compounds; about 1,300 (0.41%) were called active. Roughly 3% stayed inconclusive and do not appear here. How the calls were made is not given here. Only a sample is shown. Entries with a potency or affinity are not part of this list.

Experiment: growth inhibition of non-replicating M. tuberculosis (AID 488890);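 further: plate controls were DMSO cells for no effect and high antibiotic wells for full effect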
Conditions: Mycobacterium tuberculosis non-replicating, at 25 µM, stronger effect = higher value

First: CN(CC(=O)NCc1ccccc1Cl)S(=O)(=O)c1ccc2c(c1)n(C)c(=O)c(=O)n2C
Second: Cc1ccc(C2(C)NC(=O)N(CC(=O)N(C)CC(=O)Nc3cccc4ccccc34)C2=O)cc1 (centres undefined)
The inhibition of the first is lower: -4.13% for the first, 7.1% for the second.

First: CCOC(=O)CC(=O)COc1nc2cc3c(nc2o1)CCCC3
Second: Cc1ccn2c(=O)nc(SCC(=O)N3CCCC3)nc2c1
The inhibition of the first is lower: -11.4% for the first, 8.52% for the second.

Compared with NCCCC[C@H](NC(=O)C1CCNCC1)c1nnc(CN)o1, Cc1oc(-c2cccc(Cl)c2)nc1CN1CCCC(C(=O)NCc2ccco2)C1 (centres undefined) is higher in inhibition: -30.9% for the first, 22.8% for the second.

Compared with CCC/C(=C1/c2ccccc2C(=O)N1c1ccccc1)c1cnc(OC)nc1, O=C1O/C(=C/c2ccccc2)c2ccccc21 is lower in inhibition: 24.1% for the first, -7.13% for the second.

Going from COc1ccc(CN2CCN(c3ccccc3OC)CC2)cc1OC to COc1ccc(C2=NCC(=S)Nc3ccc(Cl)cc32)cc1OC, the inhibition falls from -6.29% to -21%.

First: O=C(COC(=O)c1ccc(Br)o1)Nc1nc2ccccc2s1
Second: Nc1ccc(C(=O)OCc2nc3ccccc3s2)cc1
The inhibition of the first is higher: 71.5% for the first, 68.4% for the second.

Going from COc1ccc(C2=NOC(C(=O)N(C)Cc3ccccc3)C2)cc1 (centres undefined) to Cc1ccc(C(=O)/C=C\NCc2ccccc2)cc1, the inhibition falls from 48.3% to 37.6%.

First: O=C(c1ccc(F)cc1)C(Cc1ccccc1)N1CCCCC1 (centres undefined)
Second: CC(C)NC(=O)Cn1c(SCC(=O)c2ccc(F)cc2)nc2ccccc21
The inhibition of the first is higher: 63.6% for the first, 7.83% for the second.

First: Cc1ccn2c(=O)cc(C)nc2c1
Second: Cc1cc(=O)n2ccsc2n1
The inhibition of the first is higher: 4.9% for the first, 0.97% for the second.

Compared with CCOc1ccc(N(CC(=O)N2CCN(c3ccc(F)cc3)CC2)S(=O)(=O)c2c(C)noc2C)cc1, COc1ccc(N(CC(=O)Nc2ccccc2C)S(=O)(=O)c2c(C)[nH]c(=O)[nH]c2=O)cc1 is lower in inhibition: 21.6% for the first, 8.99% for the second.

First: Cn1nc([N+](=O)[O-])nc1Sc1nnc(-c2ccccc2)o1
Second: COC(=O)CSc1nnc(-c2ccccc2OC)o1
The inhibition of the first is higher: 78% for the first, 77.4% for the second.

Going from CCCOc1ccc(N2CC(C(=O)NC(C)C)CC2=O)cc1 (centres undefined) to COc1ccc(NCN2C(=O)CCC2=O)cc1, the inhibition rises from -9.57% to 61%.

Compared with CCC(=Nc1cccc(C(F)(F)F)c1)c1c(O)n(C)c(=O)n(C)c1=O, CCC(=Nc1ccc2c(c1)CCC2)c1c(O)n(C)c(=O)n(C)c1=O is higher in inhibition: -2.54% for the first, 7.71% for the second.

Compared with COc1cccc(OC)c1C(=O)OCC(=O)N1CC(C)CC(C)C1 (centres undefined), COC(=O)C1=C(C)OC(N)=C(C#N)C1c1ccc(OC)c(CSc2ccccn2)c1 (centres undefined) is higher in inhibition: -15.5% for the first, 10.8% for the second.

First: Cc1nc2ccccc2c(=O)n1/N=C/c1c(O)ccc2ccccc12
Second: Cc1nnc(C)n1/N=C/c1c(O)ccc2ccccc12
The inhibition of the first is higher: 40.6% for the first, 3.2% for the second.

Compared with Fc1cccc(Nc2cc(-n3cccn3)ncn2)c1, COc1ccc(NC(=O)Nc2ccccc2F)c(C)c1 is lower in inhibition: 21.4% for the first, 20.6% for the second.

Compared with CN(Cc1cccs1)S(=O)(=O)c1ccc(Cl)cc1F, CN(C)/C=C1/OC(=O)C(C#N)=C1c1ccc(Cl)cc1 is lower in inhibition: 44.2% for the first, -0.58% for the second.

Compared with Cc1ccc(N=Cc2nc(-c3ccco3)oc2O)cc1, Oc1oc(-c2ccco2)nc1C=Nc1ccccc1 is lower in inhibition: 73.2% for the first, 17% for the second.

Compared with CC(C)(O)C#Cc1ccc(CN2CCN(C3CCCCC3)C(CCO)C2)s1 (centres undefined), C[C@H](CO)N1C[C@H](C)[C@@H](CN(C)S(=O)(=O)c2cn(C)cn2)Oc2ccc(NC(=O)NC3CCCCC3)cc2C1=O is lower in inhibition: 11.2% for the first, -8.37% for the second.

Going from CCN(CC)CCOC(=O)/C=C/c1ccccc1OC to COc1ccccc1-c1cn(C(C)(C)C)nc1C, the inhibition rises from -10.5% to -1.55%.

Compared with COc1ccc(C)cc1Nc1n[n+](-c2ccccc2)c(-c2ccc(SC)cc2)s1, CCOc1cc(-c2sc(Nc3ccc(CC)cc3)n[n+]2-c2ccccc2)ccc1OC is lower in inhibition: 76.9% for the first, 63.8% for the second.

First: Oc1cc2c(cc1CN1CCN(c3ncccn3)CC1)OCO2
Second: Cc1nc2ccccc2nc1OCC(=O)Nc1cc(C(F)(F)F)ccc1N1CCOCC1
The inhibition of the first is higher: 8.73% for the first, 5.99% for the second.

Going from C=CCNc1oc(-c2cccs2)nc1C#N to N#Cc1nc(-c2cccs2)oc1NCc1ccccc1, the inhibition rises from -2.7% to 29.7%.

First: CC1CCCC(NS(=O)(=O)c2cc3c(cc2Cl)NC(=O)CO3)C1C (centres undefined)
Second: CCc1ccc(NS(=O)(=O)c2cc3c4c(c2)CCN4C(=O)CC3)cc1
The inhibition of the first is higher: 31.5% for the first, 1.05% for the second.

Compared with O=C1CN=C(c2ccccc2)c2cc(Cl)ccc2N1, Cc1cccc2nc(CNC(=O)C3CCC(=O)N(Cc4ccccc4F)C3)cn12 (centres undefined) is lower in inhibition: 5.86% for the first, -13.7% for the second.

First: O=C(CN1C(=O)C(=O)N(CCC2=CCCCC2)C1=O)Nc1ccc(F)cc1F
Second: O=C(CN1CCCCC1)N/N=C/c1ccc(Cl)cc1Cl
The inhibition of the first is higher: 8.84% for the first, -4.16% for the second.

Going from COc1cc(/C=C/[N+](=O)[O-])ccc1OC(=O)c1cc2ccccc2oc1=O to COc1ccc(N/C=C/C(=O)c2ccc(Cl)cc2)cc1, the inhibition rises from 37.8% to 45.2%.

Going from CN=C1NN=C(c2cc(C)n(-c3ccc(Cl)cc3)c2C)CS1 to Cc1cc(C2=NNC(=NC3CC3)SC2)c(C)n1-c1c(C)n(C)n(-c2ccccc2)c1=O, the inhibition falls from 14.6% to 4.63%.

First: Nc1c(C(=O)OCC(=O)NCc2ccccc2)[nH]c(=O)[nH]c1=O
Second: Cc1nn(C(=O)CCC(=O)NCc2ccc(OC(C)C)cc2)c2ccccc12
The inhibition of the first is lower: -9.15% for the first, -4.46% for the second.

Compared with Cc1[nH]c(=O)[nH]c(=O)c1/C=C/C(=O)O, Cc1ccc(N/C=C/C(=O)c2ccc(C)cc2)cc1 is higher in inhibition: -4.51% for the first, 19.2% for the second.

First: CCCCn1c(N)c(N(CC(C)C)C(=O)c2ccc(-c3ccc(Cl)cc3)o2)c(=O)[nH]c1=O
Second: NS(=O)(=O)c1ccc(-c2ccc(C=C3C(=O)NC(=O)NC3=O)o2)cc1
The inhibition of the first is higher: 74.7% for the first, 2.79% for the second.

Going from CNS(=O)(=O)c1ccc(-c2ccc(C=C3C(=O)NC(=O)NC3=O)o2)cc1 to COc1ccc(C(=O)NNC(=O)Nc2ccc(Cl)cc2)cc1, the inhibition falls from -1.77% to -7.99%.

Compared with CCCc1nc(SCc2ccc(Cl)cc2Cl)n[nH]1, Nc1nc(SCc2ccc(Cl)cc2Cl)n[nH]1 is lower in inhibition: 2.74% for the first, 1.74% for the second.

Going from CC(C)n1c(SCC(=O)Nc2ccc(F)cc2)nnc1C1CC1 to O=C(N/N=C/c1cccc(C(F)(F)F)c1)c1ccc(O)cc1, the inhibition rises from -1.85% to 16.8%.

First: CN(C#N)c1nccc(-c2cccs2)n1
Second: O=C1CCC(=O)N1CNc1cccnc1
The inhibition of the first is higher: 19% for the first, 3.84% for the second.

First: COc1ccc(CCNC(=O)c2ccc(Cl)cc2)cc1
Second: COc1ccc(C(=O)NCC(=O)NCC(=O)OCc2ccc(Cl)cc2)cc1
The inhibition of the first is higher: 74.1% for the first, -0.72% for the second.

Going from COC(=O)c1sc2nc(N3CCCCC3)c3c(c2c1N)CCCC3 to O=C(N/N=C/c1cc(Br)c(O)c(Br)c1)c1cccc(C(F)(F)F)c1, the inhibition rises from 1.1% to 21%.
